This is a sample that favours compounds with a hit; in the whole collection about 4% have one here.
BoNT-A LC inh2 = inhibitors of Botulinum neurotoxin A light chain protease; multiplex microsphere protease substrate cleavage, flow cytometry; inhibition, % at 10 µM; hit rate 0.17% among 360,000; AID 588499; further: plate controls were buffer without enzyme for full effect and enzyme alone for no effect
Bead autofluor = compound fluorescence in toxin protease inhibitor counterscreen | compound autofluorescence counterscreen, microsphere flow cytometry; active compounds read high | fluorescence intensity (test concentration not listed) | hit rate 3.1% among 360,000; in the data active means fluorescence intensity above about 16000; inconclusive means no clear call, values can overlap the other calls
VHR inh abs = blocks human VHR1 dual specificity phosphatase | AID 1654 | recombinant VHR phosphatase, pNPP absorbance | inhibition, % at 13.3 µM | P51452 | hit rate 0.52% among 290,000; in the data active means inhibition above about 50%
MazEF act = MazEF (E. coli) toxin RNase activation. FAM/BHQ RNA-DNA oligo cleavage fluorescence, 5 h. activation, % at 20 µM. hit rate 0.32% among 350,000. AID 504720; in the data active means activation above about 50%
BoNT-F LC inh = blocks Botulinum neurotoxin F light chain protease | Multiplex microsphere protease cleavage assay, flow cytometry | inhibition, % at 10 µM | hit rate 0.22% among 360,000 | AID 588497; in the data active means inhibition above about 35%, passing the limit was not always enough; inconclusive means no clear call, values can overlap the other calls; further: plate controls were buffer without enzyme for full effect and enzyme alone for no effect
Anthrax LF inh2 = inhibitors of Bacillus anthracis lethal factor protease | P15917 | multiplex microsphere protease cleavage assay, LF | inhibition, % at 10 µM | hit rate 0.12% among 360,000; further: plate controls were buffer without enzyme for full effect and enzyme alone for no effect
Numbers without * were called inactive; ? = inconclusive; . = no result given. Unless noted, no stated cut-off is given here; in the data, active means inhibition above about 30%; inconclusive means no clear call, values can overlap the other calls; inactive means below that.

SMILES	BoNT-A LC inh2	Bead autofluor	VHR inh abs	MazEF act	BoNT-F LC inh	Anthrax LF inh2
O=[N+]([O-])c1cccc(CN(CCO)Cc2ccccc2)c1	-1	16829*	10	-2	-5	-1
c1ccc(-c2nnc3n2-c2ccccc2SC3)cc1	0	6311	-7	5	1	-7
CCC(C(=O)NC1CCCC1)N(C(=O)Cn1nnc(-c2ccc(C)o2)n1)c1cnc2ccccc2c1 (stereo not given)	-10	26220*	12	-6	-11	-1
CCCOc1ccc2c(C)c(CC(=O)OC)c(=O)oc2c1	0	2861	17	-2	-14	-2
O=C1Nc2ccccc2/C1=C/c1cnc(-c2ccccc2)[nH]1	.	.	-22	98*	.	.
COc1ccc(N2CCN(C(=O)CCCn3c(=O)[nH]c4ccsc4c3=O)CC2)cc1	0	5085	-4	6	8	5
CCOC(=O)Nc1ccc2c(C)cc(=O)oc2c1	-2	16452*	6	3	-5	-4
CCOC(=O)c1c(C)c(C(=O)N2CCCCCC2)c(C)n1CC	?	20617*	-9	1	0	0
COc1ccc(N(CC(=O)Nc2ccccc2C(=O)NCc2ccco2)S(C)(=O)=O)cc1	0	22786*	20	2	1	-2
CCOC(=O)c1c(NC(=O)c2cc(C)oc2C)sc(C(=O)Nc2ccc(Cl)cc2)c1C	1	4163	34	-4	-16	2
CCOC(=O)N1CCC(NC(=O)C2CCN(C(=O)N3CC(C)Oc4ccccc43)CC2)CC1 (stereo not given)	-1	16437*	-14	-1	1	0
COc1ccccc1C(=O)Nc1ccnn1C1CCN(CCC(C)c2ccc(C)o2)CC1 (stereo not given)	-1	5752	14	7	2	-2
COc1ccc(-c2nc3n(c2C)Cc2ccccc2-3)cc1	0	6387	9	-8	-1	-6
Cc1ccc(N2C(=O)CC(n3nc(C)cc3C)C2=O)cc1 (stereo not given)	?	16252*	10	-4	-4	0
CC(C)CCNC(=O)C(=O)NC1CCCC1	0	2228	34	1	0	-1
Cc1noc(C)c1COC(=O)c1ccc(F)c(S(=O)(=O)N2CCOCC2)c1	1	8351	.	3	6	-6
Cc1ccc2nc(SCC(=O)Nc3ccc4c(c3)OCO4)nc(=O)n2c1	1	6242	.	1	-1	-6
CCn1c(SCc2nc3ccccc3[nH]2)nnc1-c1ccncc1	2	4858	6	2	-2	6
CCCNS(=O)(=O)c1cccc2cccnc12	0	5702	25	3	-7	-5
CSc1ccccc1NC(=O)Nc1cccc(Cl)c1C	0	3467	11	-6	-3	2
Cc1cc(NC(=O)CN2C(=O)NC3(CCCCC3)C2=O)no1	0	2427	5	6	-5	2
CC(=O)c1sc(-c2ccc(F)cc2)cc1NS(=O)(=O)c1ccccc1	2	?	26	1	?	-3
CCNC(=O)CC1C(=O)N(c2ccccc2)C(=O)N1CCc1ccc(OC)c(OC)c1 (stereo not given)	?	22965*	0	-10	2	0
CCn1nc(C)c(C(=O)Nc2cc(Oc3cc(C)cc(C)c3)cc([N+](=O)[O-])c2)c1C	?	22749*	-28	19	1	-2
CC1CCN(C(=O)C2c3ccccc3C(=O)N3CCc4ccccc4C23)CC1 (stereo not given)	3	22497*	-2	3	1	0
SMILES	BoNT-A LC inh2	Bead autofluor	VHR inh abs	MazEF act	BoNT-F LC inh	Anthrax LF inh2
O=C(CNS(=O)(=O)c1ccc(F)cc1)N1CCCCCC1	-1	4112	16	0	-6	1
Cc1ccc(NC(=O)Cn2c(C)cc(C)c(C#N)c2=O)c(Cl)c1	-4	23456*	3	-4	-5	-4
COc1ccc(-c2noc(C3CCCN(S(=O)(=O)c4cccc(Cl)c4)C3)n2)cc1OC (stereo not given)	0	23625*	36	-9	-2	-4
COc1ccc(NC(C)C(=O)Nc2ccc(C(C)(C)C)cc2)cc1Cl (stereo not given)	-1	3580	20	0	-15	-7
COc1cccc(N2C(=O)NC(=O)/C(=C/c3ccc4c5c(cccc35)CC4)C2=O)c1	.	.	51*	.	.	.
Cc1ccc2nc(NCCO)nc(-c3ccccc3)c2c1	1	23056*	12	1	0	1
Cc1ccc(-c2c(C(=O)N/N=C/c3ccncc3)nnn2-c2nonc2N)cc1	3	4202	34	13	5	6
COc1ccc(/C=C/C(=O)NC(=S)N2CCN(C)CC2)cc1	0	3394	12	51*	-2	-1
CCS(=O)(=O)c1ccc2oc(Nc3cc(C)cc(C)c3)nc2c1	-1	20341*	21	1	-2	-2
O=C(CSc1ccc(-c2ccc(Br)cc2)nn1)N1CCOCC1	0	3957	8	-9	-1	3
Cc1c(CCO)c(=O)oc2n[nH]c(-c3ccccc3)c12	-1	4222	14	-1	-4	-2
CCOc1ccc(C(=S)N2CCOCC2)cc1OCC	-1	23260*	27	2	0	2
Nc1cc(N)nc(SCC(=O)Nc2ccc3c(c2)OCO3)n1	1	4246	53*	6	-5	-2
COc1cc(CNCCCN2CCOCC2)cc(Br)c1OCc1ccc(Cl)cc1	0	4487	-2	10	-9	-2
CCN1C=C(Cc2ccc(F)cc2)C2=C(C1)C(c1ccc(F)cc1)C(C#N)=C(N)O2 (stereo not given)	1	2241	22	77*	-8	2
N#Cc1c(NC(=O)CSc2ncn[nH]2)sc2c1CCCC2	1	3804	24	-2	-8	-3
CCCCNC(=O)c1ccc(N2CCOCC2)c(NS(=O)(=O)c2ccc(OC)cc2)c1	9	20173*	11	10	8	2
Cc1noc(C)c1C(=O)NC1CCCc2ccccc21 (stereo not given)	-4	21318*	-2	6	-5	0
COc1cccc(-c2nnc3sc(-c4ccccc4)nn23)c1	?	20646*	13	7	-2	1
CCOC(=O)[C@H]1[C@H]2COc3ccc(Br)cc3[C@H]2N2C(=O)CN(Cc3ccc(C)cc3)C(=O)[C@@]12C	0	3131	.	161*	3	-3
COCCCNC(=O)c1c(N)n(-c2ccc3c(c2)OCO3)c2nc3ccccc3nc12	11	4028	-2	4	-5	8
CC(=O)CSc1nc2ccc(Nc3nc(N4CCOCC4)nc(N4CCOCC4)n3)cc2s1	0	16232*	-4	-16	2	0
Cc1ccc(NC(=O)CCC(=O)OCC(=O)c2ccc(Oc3ccc([N+](=O)[O-])cc3)cc2)cc1	0	2294	2	1	-2	-4
O=C(Nc1cccs1)NC1CCCC1	0	3254	4	6	1	-1
